Screens from PubChem BioAssay.
The entries come from a sample that favours hits as a whole.
HT1080 IDH1KD tx: qHTS for induction of synthetic lethality in tumor cells producing 2HG: qHTS for the HT-1080-IDH1KD cell line; actives 2% (n = 360,000); AID 686971, 2013; Potency, µM (top dose mostly 46.1 µM), for the others: at the top dose activity, negative = toxicity, actives largely listed as cytotoxic; HT-1080 IDH1 knockdown viability, ATP luminescence, 48 h;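 further: potency means the concentration at half of the fitted maximal effect; 0% = DMSO wells and -100% = cell-free medium wells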
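Luminescent ATP read-out (CellTiter-Glo, 10 min at room temperature) after 48 h compound exposure at 37 °C gave viability of IDH1-knockdown HT-1080 cells. Activity was normalised to DMSO and cell-free wells, then fitted as concentration-response curves.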
TDP1 cell noCPT: qHTS for Inhibitors of human tyrosyl-DNA phosphodiesterase 1 (TDP1): qHTS in cells in absence of CPT; DT40 Tdp1-/- hTDP1 cells, no CPT, ATP luminescence, 48 h; Potency, µM (titrated, usually from 46.2 µM), for inactives: top-dose activity change, negative = growth inhibition, actives largely listed as inhibitors; actives 15% (n = 420,000); further: potency means the concentration at half of the fitted maximal effect; nearly all actives have a fitted effect of over 55% in size
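Growth kinetics read by CellTiter-Glo luminescence after ≥48 hr at 37 °C. Cells: DT40 Tdp1-/- stably carrying human TDP1, 400 per well, compound exposure in the absence of CPT (DMSO vehicle).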
HT1080NT lethal: qHTS for induction of synthetic lethality in tumor cells producing 2HG: qHTS for the HT-1080-NT fibrosarcoma cell line. HT-1080-NT fibrosarcoma viability, CellTiter-Glo ATP luminescence, 48 h. Potency, µM (doses to about 46.1 µM), for the others: top-dose activity, negative = less viability, usual class: cytotoxic. actives 1.6% (n = 360,000);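 further: NT is the 2HG producing partner of a matched IDH1 knockdown line; potency means the concentration at half of the fitted maximal effect; 0% = DMSO-treated cells and -100% = media-only wells without cells; nearly all actives have a fitted effect of over 55% in size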
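Viability of the 2HG-overproducing fibrosarcoma line after 48 hours of compound exposure at 37 degrees C was determined by luminescence with CellTiter-Glo, and concentration-effect curves were then fitted and categorized.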
IL1B secr inh: qHTS for Inhibitors of Inflammasome Signaling: IL-1-beta AlphaLISA Primary Screen; THP-1 LPS/ATP IL-1B secretion, AlphaLISA, 16 h; stronger effect = lower value; actives 4.7% (n = 360,000); activity change, % at 57.5 µM; AID 743279, 2014; in the data active means activity change below about -50%; inconclusive means mostly about -30% to -49%
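Secreted IL-1B measured by AlphaLISA bead assay after 16 h compound exposure of THP-1 cells; compounds (final up to 57.5 uM) added 1 h before LPS (250 ng/mL) and ATP (1.25 mM) stimulation; lower signal means less secretion.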
12-LOX inh: Primary qHTS assay for inhibitors of human arachidonate 12S-lipoxygenase (ALOX12): Round 2. AID 1671190, 2021. actives 1.1% (n = 580,000). purified 12hLO, xylenol orange hydroperoxide absorbance. Potency, µM (series often up to 108 µM), for inactives: top-dose activity change, negative = inhibition, usual class: inhibitors; further: potency means the concentration at half of the fitted maximal effect
Target sequence (P18054 whole entry, looked up): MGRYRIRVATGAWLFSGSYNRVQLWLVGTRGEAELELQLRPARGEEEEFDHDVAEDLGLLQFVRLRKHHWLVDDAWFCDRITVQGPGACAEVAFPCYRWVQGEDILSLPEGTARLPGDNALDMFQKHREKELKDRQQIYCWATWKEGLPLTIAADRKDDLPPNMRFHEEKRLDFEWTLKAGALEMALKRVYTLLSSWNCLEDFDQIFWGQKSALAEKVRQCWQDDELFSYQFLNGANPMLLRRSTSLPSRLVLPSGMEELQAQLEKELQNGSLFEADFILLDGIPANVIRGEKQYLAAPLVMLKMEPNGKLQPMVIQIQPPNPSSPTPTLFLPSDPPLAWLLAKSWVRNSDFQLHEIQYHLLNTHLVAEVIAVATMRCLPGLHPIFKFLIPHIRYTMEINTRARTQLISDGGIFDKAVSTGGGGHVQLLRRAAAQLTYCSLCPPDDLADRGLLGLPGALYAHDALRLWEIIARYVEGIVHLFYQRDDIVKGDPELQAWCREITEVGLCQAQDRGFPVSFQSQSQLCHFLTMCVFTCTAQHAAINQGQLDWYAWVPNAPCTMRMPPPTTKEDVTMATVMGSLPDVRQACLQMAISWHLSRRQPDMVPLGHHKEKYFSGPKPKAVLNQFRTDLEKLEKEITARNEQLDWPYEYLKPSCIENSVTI
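Purified human 12hLO at 150 nM in 25 mM Hepes, 0.01% Triton X-100, pH 7.0, preincubated 15 min at room temperature with compound. Reaction started with 40 uM arachidonic acid, 30 min at room temperature. Hydroperoxide measured by Fe-xylenol orange, 573/405 nm absorbance ratio.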
TDP1 cell CPT: qHTS for Inhibitors of human tyrosyl-DNA phosphodiesterase 1 (TDP1): qHTS in cells in presence of CPT; chicken DT40 Tdp1-/-;hTDP1 cells + 20 nM CPT, ATP luminescence, 48 h; Potency, µM (doses to about 46.2 µM), without a hit: at the highest dose activity change, negative = growth inhibition, actives largely listed as inhibitors; actives 12% (n = 420,000); AID 686979, 2013; further: potency means the concentration at half of the fitted maximal effect; nearly all actives have a fitted effect of over 55% in size
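Chicken DT40 Tdp1-/- cells stably complemented with human TDP1 were seeded at 400 cells/well in medium containing 20 nM camptothecin, exposed to pin-transferred compounds, and grown at 37 °C for at least 48 hr. Viability was read as ATP luminescence.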
The depositor's hits bear a star; ? = inconclusive; / = no result given; [ ] = dose if it differs, or a comment. Unless noted, the call rests on the fitted dose curve; in most records, active means well fitted curve in the direction sought with a large enough effect; inconclusive means small, poorly fitted or top-dose-only effect, or another doubt; inactive means no such curve, though single readings can be large; an effect the other way counts as inactive or inconclusive. Unless noted, on the % scale 0 is the no-effect control and ±100 the full control effect.

SMILES	HT1080 IDH1KD tx	TDP1 cell noCPT	HT1080NT lethal	IL1B secr inh	12-LOX inh	TDP1 cell CPT
Cc1ccc(CN2C(=O)CCC2C(=O)NCCN2CCN(c3cccc(Cl)c3)CC2)cc1 (stereo unspecified)	-15%	15µM*	-2%	?	5%	?
O=C(NC(=S)Nc1ccccc1Br)C1CCCCC1	7%	16µM*	0%	21	?	18µM*
O=C1C=CC(=Nc2cccc3c2C(=O)c2ccccc2-3)O1	-53%	?	0%	-93*	/	-82%
CCOC(=O)C1CCN(Cc2ccc(OC)c(OCc3ccccc3)c2)CC1	-3%	18µM*	-8%	5	?	13µM*
COc1ccccc1NC(=O)Cn1c(SCC(=O)NCc2ccccc2)nc2ccccc21	/	?	/	/	-25%	-12%
O=C(C1=C(c2ccccc2)SCCO1)N(Cc1ccco1)C1CCS(=O)(=O)C1 (stereo unspecified)	/	/	/	/	-4%	/
CN(c1ccccc1)S(=O)(=O)c1cccc(NC(=O)CSc2n[nH]c(N)n2)c1	-20%	9.2µM*	-5%	26	8%	9.2µM*
Cc1cccnc1CN(C)C(=O)c1ccc2nc(-c3ccccc3)cn2c1	/	/	/	/	91%	/
Cc1ccc([C@H]2C[C@@H](n3cc(-c4ccc(F)cc4)nn3)[C@H](O)CN2C(=O)c2cccs2)cc1	-10%	15µM*	-19%	-6	?	18µM*
Cc1ccc(C(=O)c2cn(CC(=O)NCc3ccccc3)c3nc(C)ccc3c2=O)cc1	/	-2%	/	/	-7%	-12%
C/C(=N\NC(=O)c1c([N+](=O)[O-])c(C)nn1C)c1ccc(NC(=O)c2ccc(C)o2)cc1	-8%	-17%	-12%	-9	4%	-22%
CC1CCN(S(=O)(=O)c2ccc(NC(=O)Cc3ccc(S(=O)(=O)N4CCOCC4)s3)cc2)CC1	-16%	23µM*	-26%	17	-4%	18µM*
O=C(CSc1nc2c([nH]c3ccccc32)c(=O)n1-c1ccc(Cl)cc1)N1CCCCCC1	/	21µM*	/	/	0%	?
COc1cccc2cc(-c3nnc(-c4ccccc4)o3)c(=O)oc12	20%	-17%	24%	?	-12%	1%
O=c1c2c(C(F)(F)F)cc(C(F)(F)F)nc2[nH]n1-c1ccccc1	?	?	?	-75*	?	14µM*
O=C(CN1CCN(c2ccc(F)cc2)CC1)Nc1ccccc1C(=O)NCCc1ccccc1	-19%	16µM*	-1%[9.24 µM]	21	15%	?
COC(=O)[C@@]12C[C@@H](CC(=O)NCc3cccc4ccccc34)C(=O)N(Cc3ccco3)C1=CCC(C)(C)C2	?	?	?	-71*	?	21µM*
CC(C)N1CCN(Cc2ccc(-c3ccccc3)cc2)CC1CCO (stereo unspecified)	?	?	?	-15	-22%	2%
COc1cccc(NC(=O)CN(C)C(=O)CCc2nc3sc4c(c3c(=O)[nH]2)CCCC4)c1	-1%	-12%	-3%	3	3%	-5%
CC(C)(C)n1nc(-c2ccc(F)cc2)c2c(N)ncnc21	?	16µM*	?	-25	142%	23µM*
CCOC(=O)N1CCN(C(=O)C(NC(=O)c2ccc(CC)cc2)C(C)C)CC1 (stereo unspecified)	11%	5.8µM*	-6%	-19	3%	8.2µM*
CCC(C)[C@@H](NC(=O)OC(C)(C)C)c1nnc(S(=O)(=O)Cc2cccc(C)c2)o1 (stereo partly specified)	-21%[9.24 µM]	4.6µM*	18µM*	-116*	14%	2.1µM*
COc1cccc(CN2CCC([C@H]3[C@@H](OC)C(=O)N3C(C)C)CC2)n1	/	/	/	/	22%	/
CCOC(=O)N1CCC(NC(=O)c2cnn(-c3ccc(C)cc3C)c2C2CCN(C(=O)OC(C)(C)C)CC2)CC1	/	-24%	/	/	-25%	-27%
Cc1c(N=Cc2cc(Br)cc(Br)c2O)cccc1C(=O)O	?	?	13µM*	0	50µM*	?
SMILES	HT1080 IDH1KD tx	TDP1 cell noCPT	HT1080NT lethal	IL1B secr inh	12-LOX inh	TDP1 cell CPT
Cc1ccc2nc(-c3ccc(C)o3)c(Nc3ccc4c(c3)OCO4)n2c1	0%	?	4%	/	/	?
CCc1ccc(CN2CCc3nc(N4CCN(C)CC4)[nH]c(=O)c3CC2)cc1	/	/	/	/	8%	/
CC(C)(C)c1ccc(S(=O)(=O)Nc2ccc(Cc3ccncc3)cc2)cc1	?	16µM*	-7%	?	-4%	?
COc1ccc(C(=O)COc2cccc(NC(=O)c3ccco3)c2)cc1	14%	18µM*	8%	2	?	?
O=C(c1cc(F)ccc1F)N(C1CCCC1)C1CC1	/	/	/	/	5%	/
O=C(COc1ccc(S(=O)(=O)N2CCOCC2)cc1)NCCCn1ccnc1	12%	-7%	-2%	13	-5%	14%
O=C(NCCCc1nc2ccccc2n1Cc1c(F)cccc1Cl)C1CCCCC1	/	-12%	/	/	-24%	-15%
CCc1cccc(C)c1NS(=O)(=O)c1c(C(=O)N2CCC(C)CC2)c(C)n(C)c1C	/	?	/	/	-8%	18µM*
CN1CC(=O)N(C2CCC2)Cc2c(NC3CCCCC3)ncnc21	/	/	/	/	3%[176 µM]	/
CCOc1ccccc1NC(=O)Cn1c(=O)n(CC(=O)NCc2ccccc2Cl)c(=O)c2sccc21	/	9.2µM*	/	/	-9%	8.2µM*
O=C(NCc1cccs1)c1csc([C@@H]2O[C@H](CO)[C@H](O)[C@H](O)[C@H]2O)n1	?	9%	25%	13	10%	3%
COc1ccc(/C=C/C(=O)c2cc(Br)ccc2O)cc1OC	-9%	-29%	-4%	-17	-8%	-26%
CCOc1ccc(S(=O)(=O)Nc2ccc(O)c(Sc3ncn[nH]3)c2)cc1	0%	?	1%	6	-6%	?
Cc1ccc(C)c(S(=O)(=O)Nc2ccc3oc(C)c(C(=O)O)c3c2)c1	-2%	1%	29%	25	4%	3%
CCc1ccc(S(=O)(=O)NCc2cccn2Cc2cccc(C)c2)cc1	/	?	/	/	-36%	?
